Assays:
Experiment in all cases: PBM binding z-score (relative to random genomic background probes); higher = stronger binding; sequences stand for … in GC…GCGATTGACAGCGTAGAATGAAGG
[1] = system: FXR:RXRa (NR concentration 270 nM, RXRa partner concentration 90 nM)
Outline: (§1)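 Binding buffer was PBS pH 7.4 with 2% milk, 0.02% Triton X-100, 1 mM DTT, 0.2 mg/mL BSA and 0.4 mg/ml salmon testes DNA. In it, ligand-free nuclear receptor dimers were incubated 1 h on custom Agilent 4×180K protein-binding microarrays carrying double-stranded probes. Antibodies against each partner (one per run) detected binding, and z-scores were calculated against random background probes after regression normalization of scanned fluorescence.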

[2] = system: LXRa:RXRa (NR concentration 270 nM, RXRa partner concentration 90 nM)
Outline: as §1

[3] = system: LXRa homodimer (NR concentration 270 nM)
Outline: as §1

[4] = system: LXRb:RXRa (NR concentration 270 nM, RXRa partner concentration 90 nM)
Outline: as §1

[5] = system: LXRb homodimer (NR concentration 270 nM)
Outline: as §1

[6] = system: PPARa:RXRa (NR concentration 270 nM, RXRa partner concentration 90 nM)
Outline: as §1

[7] = system: PPARg:RXRa (NR concentration 180 nM, RXRa partner concentration 90 nM)
Outline: as §1

[8] = system: PPARg:RXRa 270nM:90nM, anti-RXR (NR concentration 270 nM, RXRa partner concentration 90 nM)
Outline: as §1

[9] = system: PPARg:RXRa 30nM:10nM, anti-RXR (NR concentration 30 nM, RXRa partner concentration 10 nM)
Outline: as §1

[10] = system: PPARg:RXRa 90nM:30nM, anti-RXR (NR concentration 90 nM, RXRa partner concentration 30 nM)
Outline: as §1

[11] = system: PPARg:RXRa DBDmut IVT, anti-RXR (DBD mutation: RXRa K156A/R161A, NR concentration 270 nM, RXRa partner concentration 90 nM)
Outline: as §1

[12] = system: PPARg:RXRa IVT, anti-PPARg (NR concentration 270 nM, RXRa partner concentration 90 nM)
Outline: as §1

[13] = system: PPARg DBDmut:RXRa IVT, anti-PPARg (DBD mutation: PPARg1 K132A/R137A, NR concentration 270 nM, RXRa partner concentration 90 nM)
Outline: as §1

[14] = system: PPARg DBDmut IVT, anti-PPARg (DBD mutation: PPARg1 K132A/R137A, NR concentration 270 nM)
Outline: as §1

[15] = system: PPARg homodimer (NR concentration 180 nM)
Outline: as §1

[16] = system: PXR:RXRa (NR concentration 270 nM, RXRa partner concentration 90 nM)
Outline: as §1

[17] = system: PXR homodimer (NR concentration 270 nM)
Outline: as §1

[18] = system: RARa:RXR (NR concentration 270 nM, RXRa partner concentration 90 nM)
Outline: as §1

[19] = system: RARa homodimer (NR concentration 270 nM)
Outline: as §1

[20] = system: RARb:RXRa (NR concentration 270 nM, RXRa partner concentration 90 nM)
Outline: as §1

Sequence | PBM binding z-score [1] | PBM binding z-score [2] | PBM binding z-score [3] | PBM binding z-score [4] | PBM binding z-score [5] | PBM binding z-score [6] | PBM binding z-score [7] | PBM binding z-score [8] | PBM binding z-score [9] | PBM binding z-score [10] | PBM binding z-score [11] | PBM binding z-score [12] | PBM binding z-score [13] | PBM binding z-score [14] | PBM binding z-score [15] | PBM binding z-score [16] | PBM binding z-score [17] | PBM binding z-score [18] | PBM binding z-score [19] | PBM binding z-score [20]
GCTTGTAGGTCAAGGTTAAGAAAGACTAAGCTAA | 5.3 | 4.01 | 0.371 | 3.16 | 0.186 | 5.37 | 9.1 | 7.63 | 6.21 | 7.79 | 7.82 | 8 | 2.05 | 1.01 | 1.99 | 2.52 | 0.226 | 3.43 | 1.18 | 4.32
TCATATAGGTAAAGGTGAAAGCCGAACGATATGA | 0.132 | 1.05 | -0.406 | 1.09 | -0.488 | 3.13 | 3.82 | 4.43 | 4.34 | 4.51 | 3.94 | 4.09 | 1.05 | 1.68 | 1.25 | 0.502 | -0.307 | 1.44 | -0.251 | 1.83
ATACCAAGGTGATCGTGAGGTCGTTAATACTAAC | 1.59 | 1.12 | 0.651 | 1.37 | -0.102 | 1.55 | 0.445 | 0.146 | -0.147 | 0.0284 | 0.582 | 1.08 | 0.575 | 0.441 | 1.01 | 3.26 | 1.7 | 2.15 | 0.0918 | 1.44
CGAACTAGGTCATAGACAGGACAGTGAATAGTAA | 3.32 | 2.16 | 0.422 | 1.64 | -0.534 | 4.33 | 7.56 | 6.26 | 3.94 | 5.68 | 7.81 | 8.39 | 2.54 | 1.39 | 1.46 | 1.43 | 0.213 | 2.07 | 0.165 | 3.55
CCGACTGGGGCATTAGGTTACCATAAGCCAGCCC | -0.253 | 0.617 | -0.377 | 0.144 | -1.38 | 1.12 | 2.09 | 2.4 | 0.389 | 1.44 | 4.18 | 4.74 | 1.31 | -0.339 | 0.243 | -0.496 | -0.542 | 0.173 | -0.742 | 0.848
TCTGCTACGTCAGTTGGTCAGCTAACGAGCTGCC | -1.7 | -0.859 | -1.04 | -1.12 | -0.14 | -0.303 | -0.674 | 0.0272 | 1.01 | 0.437 | 0.19 | -0.135 | 0.134 | 0.236 | -2.23 | -0.876 | -1.18 | -0.819 | -1.96 | -0.0758
ATATGTAGGTTAAGGGTCATTCAGGTTGGTTCGC | 5.11 | 5.05 | 3.62 | 4.41 | 1.4 | 6.68 | 11.5 | 9.78 | 10.3 | 11.1 | 7.43 | 7.64 | 1.5 | 1.61 | 4 | 5.48 | 2.98 | 5.87 | 2.71 | 3.79
CAAACTAGTTCAAGGTCAAAGTCGGTTTGTGCCA | 5.67 | 5.81 | 6.22 | 4.81 | 1.76 | 5.13 | 3.27 | 3.88 | 1.53 | 3.03 | 2.12 | 3.26 | 0.529 | -0.205 | 3.85 | 5.23 | 3.52 | 5.1 | 0.936 | 4.34
TAGCCTAGGTCAGATCGGGCCAGTTTACGCTATA | 2.08 | 0.989 | -0.49 | 0.503 | -0.465 | 1.74 | 0.188 | 0.541 | -0.568 | -0.123 | 0.41 | 1.12 | -0.332 | -0.719 | 0.0651 | 1.13 | -0.787 | 0.463 | -1.05 | 2.69
CTAACTAGGTCATTGACAGGACAGTGAATAGTAA | 4.3 | 3.33 | 0.788 | 2.12 | 0.469 | 5.03 | 8.17 | 6.99 | 4.79 | 6.51 | 8.21 | 8.94 | 4 | 4.56 | 0.99 | 1.52 | 0.32 | 2.14 | 0.687 | 3.66
AGAATGAGGTTATTAAGATCAGGTAATTGCGGTC | 1.7 | 1.73 | 0.77 | 1.33 | 0.187 | 2.49 | 1.38 | 1.96 | 0.716 | 1.09 | 3.34 | 2.83 | 0.665 | 0.745 | 1.17 | 1.48 | 0.904 | 1.51 | 0.41 | 1.37
CCTATTAGTTGAGCATAAGGGCAACCGAAGCTCG | 0.0961 | -0.117 | 0.193 | -0.0125 | 0.346 | 0.124 | 0.333 | 0.305 | -0.0457 | 0.368 | -0.00699 | 0.0681 | -0.0638 | 0.243 | 1.36 | 0.18 | 0.549 | 0.348 | 1.39 | 1.1
ACTTACGGGTCAACGAGGTTATTGCACGCGTATA | 6.87 | 5.03 | 1.72 | 4.44 | 0.685 | 5.64 | 5.89 | 5.22 | 1.88 | 3.88 | 3.11 | 3.97 | 1.27 | 2.63 | 3.35 | 5.53 | 5.35 | 5.36 | 1.38 | 4.19
TCGAGTAGGTTACCAATGGTGCATTCAGCTTTCT | -0.236 | 1.22 | -0.491 | 0.425 | -1.1 | 0.801 | 0.0197 | 1.1 | 0.784 | 1.06 | 3.28 | 2.62 | -0.362 | -0.313 | -0.186 | -0.18 | -0.657 | 0.145 | -1.04 | 0.684

Source: the supplement of paper PMC6555819
